Screening results as filed in PubChem.
Compounds with a hit are over-represented: about 21% of the library has one in this group of screens.
NS1 function inh – blocks influenza NS1 protein function; AID 2326; 0.4% of 270,000 active; Potency, µM (top dose mostly 46.1 µM), inactives show at the top dose activity, positive = more growth; calls by dose curve; further: potency means the concentration at half of the fitted maximal effect; actives are rising curves; nearly all actives have a fitted effect of over 50% in size
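OD600 was taken as the measure of yeast growth restored by compound in an NS1-expressing S. cerevisiae strain. Cells had been washed out of glucose medium and diluted 1:100 into galactose -URA medium, pH 6.0.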
Pf growth 48h – P. falciparum growth inhibition at 48 hours (one generation) | P. falciparum luciferase growth in erythrocytes, 48 h | Potency, µM (top dose mostly 28.7 µM), inactives show at the highest dose activity change, negative = inhibition, most hits filed as inhibitors | 5.9% of 310,000 active; further: potency means the concentration at half of the fitted maximal effect; on the % scale 0 is the no-effect control and ±100 the full control effect
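Cell-based growth assay: transgenic P. falciparum expressing firefly luciferase, cultured in red cells within RPMI 1640 containing 0.5% w/v Albumax, 24 mM bicarbonate and gentamycin. A drop in luciferase activity indicates inhibition.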
SARS PLpro yeast – SARS-CoV PLP inhibition in yeast; S. cerevisiae expressing SARS-CoV PLpro, growth rescue; Potency, µM (titrated, usually from 32.9 µM), inactives show at the top dose activity, positive = growth rescue, actives largely listed as activators; 0.19% of 330,000 active; AID 485353; calls by dose curve; further: potency means the concentration at half of the fitted maximal effect; 0% is about no effect; nearly all actives have a fitted effect of over 55% in size
Pf growth 96h – P. falciparum growth inhibition at 96 hours | 6.9% of 320,000 active | Potency, µM (series often up to 28.7 µM), without a hit: at the top dose activity change, negative = inhibition, most hits filed as inhibitors | AID 504834 | P. falciparum luciferase reporter growth, 96 h; further: potency means the concentration at half of the fitted maximal effect; on the % scale 0 is the no-effect control and ±100 the full control effect
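P. falciparum expressing integrated firefly luciferase grown in erythrocytes (2% hematocrit, 0.05% parasitemia final) with compounds for 96 hours at 37 C, 5% CO2. Growth inhibition read as loss of luminescence after adding luciferase detection reagent.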
Shiga inhibitor – Shiga toxin inhibition. Vero cells, Shiga toxin protein synthesis inhibition reporter. inhibition, % at 38.7 µM. 9.2% of 290,000 active. AID 2315; in the data active means inhibition mostly above about 28%, no sharp cut-off; inactive means mostly below about 43%; further: 0% is about no effect
Cycloheximide cs – counter-screen hit for Shiga toxin inhibitors, cycloheximide | cell reporter, cycloheximide protein synthesis inhibition counterscreen | max response, % | 12% of 300,000 active; in the data active means max response mostly above about 13%, no sharp cut-off; inactive means mostly below about 14%; further: read at 38.3 µM for the half of the compounds with a filed dose; 0% is about no effect
* hit, by the source's call; u = inconclusive; x = not tested or not shown. Unless noted, the call rests on the fitted dose curve; in most records, active means well fitted inhibition curve with a large enough effect; inconclusive means small, poorly fitted or top-dose-only effect, or another doubt; inactive means no such curve, though single readings can be large or run the other way.

SMILES	NS1 function inh	Pf growth 48h	SARS PLpro yeast	Pf growth 96h	Shiga inhibitor	Cycloheximide cs
Cc1ccc2nc3n(c(=O)c2c1)-c1ccccc1C(=O)NC3Cc1ccc(O)cc1 (stereo unspecified)	x	x	2.7%	x	x	x
COC(=O)[C@H](C)[C@H](CC(C)C)NC(=O)[C@H](C)[C@H](CC(C)C)NC(=O)c1ccccn1	x	x	x	x	10.5	9.5
CCOC(=O)Cn1nc(C)n(-c2ccc(F)cc2)c1=O	0.9%	-6.7%	0.2%	52.7%	-17.7	-3.0
CC(C)C(=O)Nc1ccc(C(=O)NNC(=O)CCCOc2ccc(Cl)cc2Cl)cc1	0.5%	9.0%	-4.8%	32.2%	12.0	-1.1
O=C(Nc1ccc2c(c1)OCO2)C1CCCCN1S(=O)(=O)c1ccccc1 (stereo unspecified)	5.7%	x	12.6%	-21.2%	20.2	13.4
COc1cccc(/C=C/C(=O)Nc2cccc(C(C)=O)c2)c1OC	x	474.5%	-6.6%	131.3%	74.6*	48.5*
Cc1c(NC(=O)C(C)N2C(=O)C3C4C=CC(C4)C3C2=O)c(=O)n(-c2ccccc2)n1C (stereo unspecified)	-0.4%	x	7.7%	3.7%	9.9	-4.2
CSc1nc(NCc2ccccc2)c2c3c(sc2n1)CN(C)CC3	-15.7%	13.1µM*	-8.4%	u	53.0*	19.2*
COC(=O)C1=C(C)N(Cc2ccccc2)C(=NCc2ccc3c(c2)OCO3)N[C@H]1c1ccccc1	4.5%	17.9%	-3.3%	u	-4.2	1.3
Cc1ccc(C(=O)O/N=C(\N)c2ccc(Br)cc2)cc1	-121.4%	x	-4.9%	13.3%	60.2*	32.8*
N#C/C(=C\c1c(N2CCN(c3ccccc3)CC2)nc2ccccn2c1=O)S(=O)(=O)c1ccccc1	-2.9%	-5.1%	-10.5%	u	-8.6	-4.5
Cc1ccccc1C(=O)Oc1ccccc1C(=O)N1CCOCC1	0.7%	-13.5%	8.0%	8.28µM*	10.0	-1.9
Cc1cc(C)n2nc(C(=O)N/N=C/c3c4ccccc4cc4ccccc34)nc2n1	23.1%	-9.1%	6.5%	11.7µM*	5.6	-0.6
CC(=O)N(C)c1ccc(NC(=O)Nc2ccc(C)cc2)cc1	-9.0%	37.4%	-0.1%	44.7%	74.0	30.1
Cc1ccc(NC(=O)CN2CCCCCC2)c(Br)c1	u	95.7%	2.4%	12.5%	81.2*	35.7*
N#C/C(=C/c1ccncc1)c1nc2ccccc2c(=O)[nH]1	18.2%	u	3.9%	u	24.7	-2.3
Cc1ccc(SCCN2CCC(C)CCC2=O)cc1 (stereo unspecified)	0.9%	176.8%	8.5%	84.7%	37.6*	29.2*
O=C(Nc1nc2ccc(Cl)cc2s1)C1CCCO1 (stereo unspecified)	-15.4%	x	-3.3%	30.4%	106.0*	42.6*
CC(C)N(Cc1nccn1C)C(=O)c1ccc2oc(CCCc3ccccc3)nc2c1	9.1%	-24.6%	6.6%	25.5%	-8.0	4.2
CC1CCCC(NC(=O)CCS(=O)(=O)c2ccc3c(c2)NC(=O)CS3)C1C (stereo unspecified)	3.1%	-9.9%	-0.5%	13.1µM*	-7.7	-8.2
N#Cc1ccc(Cn2c(-c3ccc(F)cc3)noc2=O)cc1	-9.0%	9.1%	-8.7%	-3.0%	x	-1.4
Cc1ccc(NC(=S)N2CCCCCC2)cc1	-1.7%	34.7%	0.3%	93.7%	74.7*	37.4*
CC[n+]1c(/C=C/N(C)c2ccccc2)oc2ccccc21	1.9%	0.928µM*	-14.4%	-14.2%	-4.7	-1.9
O=C(c1c(F)cccc1F)N1CCCC(c2nc(-c3cccs3)no2)C1 (stereo unspecified)	2.4%	26.5%	0.2%	8.28µM*	131.3*	25.4
O=C(OCc1nnc(-c2ccccc2)o1)c1ccc(Cl)cc1	-51.0%	12.8%	-1.5%	-12.5%	-1.4	-0.7
SMILES	NS1 function inh	Pf growth 48h	SARS PLpro yeast	Pf growth 96h	Shiga inhibitor	Cycloheximide cs
Cc1cc(C)n2nc(/C(C#N)=C/c3ccccn3)c(C#N)c2n1	x	418.9%	0.6%	u	27.5	25.3*
COCCCNC(=S)NNC(=S)Nc1ccc(F)cc1F	-13.8%	x	6.2%	3.1%	54.4*	44.4*
COc1cc(CNC(=O)c2cccc(COc3ccc(Cl)cc3)c2)cc(OC)c1	15.7%	201.8%	2.2%	-24.2%	112.6*	51.6*
COC(=O)c1ccc(OS(=O)(=O)c2ccc(NC(C)=O)cc2)cc1	-18.9%	2.0%	2.4%	-29.7%	11.0	8.9
CCN(CC)C(=O)c1ccc(-c2nnc(Nc3ccc(O)cc3)c3ccccc23)cc1	-4.7%	u	5.9%	7.1%	x	2.6
Cc1ccc(-c2cc(-c3ccccc3)no2)cc1	x	124.8%	-0.3%	212.4%	x	x
COc1ccc(COc2cc(-c3cccc(OC)c3)nc3ccc(NC(C)=O)cc23)cc1	2.2%	17.9%	1.2%	27.7%	35.6	-4.2
O=c1c2ccccc2nc2ccc(NCc3cccs3)nn12	x	366.4%	10.6%	u	59.3*	53.6*
CCC(C)NC(=O)c1ccccc1NC(=O)c1ccc(CSc2ccccc2)cc1 (stereo unspecified)	2.0%	11.7µM*	-4.2%	-0.1%	-9.3	-4.0
O=S(=O)(CC(CN1CCCC1)N1CCCC1)c1ccc2ccccc2c1 (stereo unspecified)	1.3%	u	3.2%	4.15µM*	3.0	1.8
CCC(=O)Nc1cccc(C(=O)OCc2cccc([N+](=O)[O-])c2)c1	-37.0%	-17.3%	-3.3%	28.3%	1.9	7.3
O=C(N1CCOCC1)C1(S(=O)(=O)c2ccccc2)CC=CC1	8.2%	7.1%	-0.6%	23.1%	-1.4	-2.8
CCCc1nc2sc3ccccc3c(=O)c2c(=O)n1Cc1ccc(OC)cc1	4.8%	u	0.1%	10.4µM*	25.8	-1.3
COc1ccccc1Nc1nc(-c2sc(N)nc2C)cs1	4.2%	-21.9%	-6.6%	u	11.8	13.9*
O=C(OCc1ccccc1)c1cc(S(=O)(=O)N2CCCCC2)ccc1N1CCOCC1	x	u	-4.8%	11.7µM*	x	x
COc1ccccc1CN1CCC(n2nccc2NC(=O)CCOc2ccccc2)CC1	5.7%	-16.0%	1.1%	16.4%	-5.3	-2.1
CCCn1c(N)c(N(CCOC)C(=O)c2cc3c(s2)CCCCC3)c(=O)[nH]c1=O	11.1%	18.1%	0.0%	13.4%	-11.3	-2.8
O=C(COC(=O)C1CCN(c2ccc(C(F)(F)F)cn2)CC1)NCc1cccc(Cl)c1	x	u	-0.4%	-1.8%	x	x
O=C(CCn1cccn1)Nc1ccc2c(c1)OCO2	-1.9%	-3.3%	5.4%	-0.3%	39.5*	35.8*
COc1cc(/C=C/C(=O)Nc2ccc(C)cc2)cc(OC)c1OC	-15.4%	-6.8%	-27.1%	u	-4.6	-3.0
Fc1ccc(CNCCc2ccc3c(c2)OCO3)cc1	-4.0%	0.9%	2.4%	70.6%	1.6	-0.7
CNS(=O)(=O)c1cc(-c2nnc(Nc3ccc(NC(C)=O)cc3)c3ccccc23)ccc1C	-14.1%	10.4µM*	0.2%	u	-5.1	6.4
COC(=O)C(C)Oc1cc(OC(C)C(=O)OC)c2c(-c3ccccc3)cc(=O)oc2c1 (stereo unspecified)	3.7%	u	-0.2%	u	-10.3	-3.3
